# From PubChem BioAssay (Tox21)
# Unmarked numbers belong to inactive results. The source made the active and inactive calls. Calls come from the whole dose curve; as a rule, active = well fitted curve in the direction sought with a large enough effect in the repeat runs; inconclusive = weak or mixed curves; inactive = flat fitted curve, though single readings scatter.
# Experiment: qHTS assay to test for compound auto fluorescence at 590 nm (red) in HEK293 cells (AID 720679)
# Details: red autofluorescence 540/590 nm; series mostly up to 46 µM; fluorescence, % of fluorescent control: at the top concentration
# Summary of the method: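 We plated HEK293 cells in 10% dialyzed FBS medium, let them adhere for 4-5 hr, then added 23 nL compound. Overnight at 37C and 5% CO2 preceded fluorescence measurement at 540/590nm.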
# % is set by controls: 0 for no effect and ±100 for the full control effect.
SMILES,outcome,"fluorescence, % of fluorescent control"
COC1=C(OC)C(=O)C(C/C=C(\C)CC/C=C(\C)CC/C=C(\C)CC/C=C(\C)CC/C=C(\C)CC/C=C(\C)CC/C=C(\C)CC/C=C(\C)CC/C=C(\C)CCC=C(C)C)=C(C)C1=O,inactive,–
COC(=O)C(CN)c1c[nH]c2ccc(OC)cc12 (stereo unspecified),–,-0.217%
CC(C)CCC[C@@H](C)[C@H]1CC[C@H]2[C@@H]3CC=C4C[C@@H](O)CC[C@]4(C)[C@H]3CC[C@]12C,–,0.0539%
C=N[C@@H](C(=O)N[C@@H]1C(=O)N2[C@@H]1SC(C)(C)[C@@H]2C(=O)O)c1ccccc1,–,-0.0318%
Cc1c(O)c(=O)ccn1C,–,-1.2%
CCOC(=O)COc1ccc2c(=O)cc(-c3ccccc3)oc2c1,inactive,–
O=P(O)(O)CP(=O)(O)O,–,0.0194%
CC12CCC(C1)C(C)(C)C2=O (stereo unspecified),–,0.0376%
CC(=O)Nc1ccc(OC(C)=O)cc1,–,0.0134%
CCN(CC)CCOC[C@H]1O[C@@H](O)[C@H](OCCN(CC)CC)[C@@H](O)[C@@H]1O,–,0.0846%
OCC1(CO)COC(C(Cl)(Cl)Cl)OC1,–,-0.166%
C=C1[C@H](CO)[C@@H](O)C[C@@H]1n1cnc2c(=O)[nH]c(N)nc21,–,0.0355%
O=S(=O)(O)CC(S)CS (stereo unspecified),–,-0.0341%
COc1ccc(/C=N/NC(=O)c2ccncc2)c(C(=O)O)c1OC,–,-0.0338%
CCCCCCCCCCCCCCCCCCOCC(COP(=O)([O-])OCC[N+](C)(C)C)OC (stereo unspecified),–,-0.15%
NC(=O)CC[C@@H]1NC(=O)[C@H](Cc2ccccc2)NC(=O)[C@H](Cc2ccc(O)cc2)NC(=O)[C@@H](N)CSSC[C@@H](C(=O)N2CCC[C@H]2C(=O)N[C@@H](CCCN=C(N)N)C(=O)NCC(N)=O)NC(=O)[C@H](CC(N)=O)NC1=O,inactive,–
CCC[C@@H]1C[C@@H](C(=O)N[C@@H]([C@H]2O[C@H](SC)[C@H](OP(=O)(O)O)[C@@H](O)[C@H]2O)[C@H](C)Cl)N(C)C1,inactive,–
C[C@H](NCCc1ccc(O)cc1)[C@H](O)c1ccc(O)cc1,–,-0.891%

SMILES,outcome,"fluorescence, % of fluorescent control"
CC(C)(COP(=O)(O)OP(=O)(O)OC[C@H]1O[C@@H](n2cnc3c(N)ncnc32)[C@H](O)[C@@H]1OP(=O)(O)O)C(O)C(=O)NCCC(=O)NCCS (stereo partly specified),–,0.139%
CC(CNC(=O)c1cccnc1)NC(=O)c1cccnc1 (stereo unspecified),–,0.0928%
O=C(O)c1cc(O)c2c(c1)[C@H]([C@H]1c3cc(C(=O)O)cc(O)c3C(=O)c3c(O[C@@H]4O[C@H](CO)[C@@H](O)[C@H](O)[C@H]4O)cccc31)c1cccc(O[C@@H]3O[C@H](CO)[C@@H](O)[C@H](O)[C@H]3O)c1C2=O,–,0.0656%
C=CCN1C(=O)C(CC(C)C)NC1=S (stereo unspecified),inactive,–
C[C@H](O)CN(C)C,–,0.0118%
CNC(=O)OCc1cccc(COC(=O)NC)n1,–,0.0949%
NC(=O)[C@H]1O[C@@H](O)[C@H](O)[C@@H](O)[C@@H]1O,–,-0.303%
O=P(O)(O)C(O)(Cn1ccnc1)P(=O)(O)O,–,0.0734%
NC(=O)[C@@H]1C[C@]2(NC(=O)NC2=O)c2cc(F)ccc2O1,–,-0.0017%
COc1ccc([C@@H]2CC(=O)c3c(O)cc(O[C@@H]4O[C@H](CO[C@@H]5O[C@@H](C)[C@H](O)[C@@H](O)[C@H]5O)[C@@H](O)[C@H](O)[C@H]4O)cc3O2)cc1O,–,0.0605% [at 18.6 µM]
CC[C@H]1OC(=O)C[C@@H](O)[C@H](C)[C@@H](O[C@@H]2O[C@H](C)[C@@H](O[C@H]3C[C@@](C)(O)[C@@H](O)[C@H](C)O3)[C@H](N(C)C)[C@H]2O)[C@@H](CC=O)C[C@@H](C)C(=O)/C=C/C(C)=C/[C@@H]1CO[C@@H]1O[C@H](C)[C@@H](O)[C@@H](OC)[C@H]1OC,inactive,–
NC(=O)C1c2ccccc2CCc2ccccc21,–,0.0173%
CC(C)=CCC/C(C)=C/CC/C(C)=C/CC/C(C)=C/CC1=C(C)C(=O)c2ccccc2C1=O,inactive,–
COc1cc2c(c(OC)c1OC)-c1c(cc3c(c1OC)OCO3)C[C@@H](C)[C@](C)(O)C2,inactive,–
O=C1CCC(c2ccccc2)(C2CCN(Cc3ccccc3)CC2)C(=O)N1 (stereo unspecified),–,0.0321%
O=C(Cn1cnnn1)N[C@@H]1C(=O)N2C(C(=O)O)=C(CSc3nncs3)CS[C@H]12,inactive,–
CN[C@H](CC(C)C)C(=O)N[C@H]1C(=O)N[C@@H](CC(N)=O)C(=O)N[C@H]2C(=O)N[C@H]3C(=O)N[C@H](C(=O)N[C@@H](C(=O)O)c4cc(O)cc(O)c4-c4cc3ccc4O)[C@H](O)c3ccc(c(Cl)c3)Oc3cc2cc(c3O[C@@H]2O[C@H](CO)[C@@H](O)[C@H](O)[C@H]2O[C@H]2C[C@](C)(N)C(O)[C@H](C)O2)Oc2ccc(cc2Cl)[C@H]1O (stereo partly specified),inactive,–
CC[C@H]1OC(=O)[C@H](C)C(=O)[C@H](C)[C@@H](O[C@@H]2O[C@H](C)C[C@H](N(C)C)[C@H]2O)[C@](C)(OC)C[C@@H](C)C(=O)[C@H](C)[C@H]2N(CCCCn3cnc(-c4cccnc4)c3)C(=O)O[C@]12C,inactive,–
